The list is not random: actives were taken first. Their share in the collection is about 8.6%.
MARV entry inh: blocks Marburg virus binding or cell entry. Marburg virus pseudotype entry/binding inhibition, cell-based. Potency, µM (titrated, usually from 49.2 µM), most hits filed as inhibitors. 18,000 tested, 6.5% active. AID 720532
Lassa entry: Lassa virus entry inhibition; Lassa virus pseudotyped entry inhibition, cell-based qHTS; Potency, µM (titrated, usually from 49.2 µM), usual class: inhibitors; 18,000 tested, 4.1% active; AID 720533
Large screens that a line does not name were inactive; ! = a repeat was not active. The call rests on the fitted dose curve; tested in HEK293 cells.

CCCCCC(=O)N1C[C@H](O)[C@@H](n2cc(-c3ccc(F)cc3)nn2)C[C@H]1c1ccc(C)cc1	MARV entry inh inconclusive
CO[C@H]1C[C@@H]2CC[C@@H](C)[C@@](O)(O2)C(=O)C(=O)N2CCCC[C@H]2C(=O)O[C@H]([C@H](C)C[C@@H]2CC[C@@H](OCCO)[C@H](OC)C2)CC(=O)[C@H](C)/C=C(\C)[C@@H](O)[C@@H](OC)C(=O)[C@H](C)C[C@H](C)/C=C/C=C/C=C/1C	MARV entry inh inconclusive, Lassa entry 25µM
COC(=O)[C@@]1(C=C2c3ccc(F)cc3[C@@H](OC)[C@@H]2C)[C@@H]2Oc3ccccc3[C@@H]21	none
CCCCC/C=C\C/C=C\C/C=C\CCCCCCC(=O)NC(C)C(=O)O (centres undefined)	none
CC(C)N1CCN(c2ccc(C(=O)c3c(-c4ccc(O)cc4)sc4cc(O)ccc34)cc2)CC1	MARV entry inh 5µM, Lassa entry inconclusive
C=CCOC(=O)C(C(C)=O)[C@@H](NC(=O)OC)c1ccc(Cl)cc1 (some centres undefined)	none
C[C@H]1[C@@H]2O[C@H]2CCO[C@H]1c1cccc(Br)c1	none
CCC[C@H]1CN(c2ccccc2)C(=O)[C@H]1CC(=O)Nc1ccc(Br)cc1	none
OCCN1CCN(CCCN2c3ccccc3Sc3ccc(Cl)cc32)CC1	MARV entry inh 2.2µM, Lassa entry inconclusive
CCN(CC)CCCN=C1NC(c2cccc(F)c2)C(C(=O)OC)=C(C)N1Cc1ccccc1 (centres undefined)	MARV entry inh inconclusive
Cc1ccccc1	none
O=C(c1ccc(OCCN2CCCCC2)cc1)c1c(-c2ccc(O)cc2)sc2cc(O)ccc12	MARV entry inh 14µM, Lassa entry 32µM!
COc1ccc2c(c1)-c1nc(-n3ncc(C(=O)NCC4CCCN(C)C4)c3C3CC3)ncc1CC2 (centres undefined)	MARV entry inh inconclusive
CCN(CC)CCOc1ccc2nc(N(C)C)sc2c1	none
CCCCCCN1C(=O)CC[C@@]23C1=NC(C(=O)OC)=C(C(=O)OC)[C@@H]2N(Cc1ccccc1)c1ccccc13	none
c1ccc(Nc2ncc(-c3ccccc3)o2)cc1	Lassa entry 5µM
O=C(O)c1[nH]n(-c2ccc(S(=O)(=O)O)cc2)c(=O)c1N=Nc1ccc(S(=O)(=O)O)cc1	MARV entry inh inconclusive, Lassa entry 4µM
CCOC(=O)C1=C(C)NC(C)=C(C(=O)OC)C1c1cccc([N+](=O)[O-])c1 (centres undefined)	MARV entry inh 14µM!, Lassa entry inconclusive
N#Cc1ccc2c(c1)N(CCCN1CCC(O)CC1)c1ccccc1S2	MARV entry inh 20µM
CCOC(=O)C1=C(C)NC(C)=C(C(=O)OC)[C@H]1c1cccc([N+](=O)[O-])c1	MARV entry inh inconclusive
CC(Cc1cccc(C(F)(F)F)c1)NCCCc1ccccc1 (centres undefined)	MARV entry inh 14µM, Lassa entry 32µM
C[C@H]1CN(c2ccc(Br)cc2)C(=O)[C@H]1CC(=O)Nc1ccccc1	none
O=C(CCN1CCN(CCO)CC1)N1c2ccccc2Sc2ccc(C(F)(F)F)cc21	MARV entry inh inconclusive
CCN(CC)CCOc1ccc(-c2nc3cc(Cl)ccc3s2)cc1	MARV entry inh 13µM, Lassa entry inconclusive
FC(F)(F)c1cccc(C2=CCN(CCc3ccc4ccccc4c3)CC2)c1	none
COC(=O)C1=C(C(=O)OC)[C@@H]2N(C)c3ccccc3[C@@]23CCC(=O)N(Cc2ccc4c(c2)OCO4)C3=N1	MARV entry inh inconclusive
CC1(C)CC[C@]2(C(=O)O)CC[C@]3(C)C(=CCC4[C@@]5(C)CC[C@H](O)C(C)(C)C5[C@H](O)C[C@]43C)C2C1 (some centres undefined)	Lassa entry 32µM
CC(C)/C(O)=C1/C(=O)OC(c2ccoc2)[C@@]2(C)C(O)C(O)[C@@]34OC5(C)OC67CC(C)(C(O)[C@@]6(O)C(O)[C@@]3(O5)C12)C(CC(=O)O)[C@@]74C (some centres undefined)	none
N=C(N)N1Cc2ccccc2C(O)C1 (centres undefined)	none
COc1ccc2c(c1)N(C[C@H](C)CN(C)C)c1ccccc1S2	MARV entry inh inconclusive
O=C1NCN(c2ccccc2)C12CCN(CCCOc1ccc(F)cc1)CC2	MARV entry inh 18µM, Lassa entry 16µM
O=C(Nc1cccc(Cl)c1)OCC#CCCl	MARV entry inh 11µM
O=C(O)Cc1ccc(O)c(O)c1	none
COc1cc2c(cc1OC)[C@@H]1O[C@](c3ccsc3)(C2)Oc2cc(-c3ccccc3)oc(=O)c21	MARV entry inh inconclusive
